Test results: PubChem BioAssay (NCI)
About 83,000 compounds went through this panel and 20% of them were active in at least one assay; those are over-represented in the sample as a whole.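 Single-dose data. Exposure time 48 hours. Values below 10 considered active.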 Unmarked numbers belong to inactive results. Calls of active or inactive are those of the source.

The compounds below were run on MDA-MB-468 breast (assay: NCI-60 one-dose screen, 48 h (100 = growth as untreated, 0 = no growth, -100 = all killed)). Details: 10 µM unless noted.

Row | Compound | growth
1 | COc1ccccc1/C=C/C(=O)c1nnn(-c2ccc(F)cc2)c1C | 38.2%
2 | N#Cc1c(-c2ccc(Cl)cc2)nc2c(-c3ccccc3)c(Nc3ccccc3)nn2c1N | 53.4%
3 | CN(C)C(=S)N=Nc1c(O)[nH]c2ccccc12 | -2.36% (active)
4 | C#CCN1C(=O)/C(=c2\sc3n(c2=O)C2C(NN=3)N(CC)C(=O)N2CC)c2ccccc21 (stereo unspecified) | -26.9% (active)
5 | O=[N+]([O-])c1ccc(-c2nc(N(CCO)CCO)c3ccccc3n2)o1 | -73.5% (active)
6 | c1ccc(-c2cn3c(-c4c[nH]c5ccccc45)csc3n2)cc1 | 3.41% (active)
7 | CCOC(=O)c1c(-c2ccc(Cl)cc2)c(C#N)c(=O)n(-c2ccccc2CC)c1N | 98.9%
8 | CCN(CC)CCCC(C)N/C(c1cccc(OC)c1)=c1\c(=O)[nH]n(-c2c3ccccc3nc3ccccc23)c(=O)\c1=C(/NC(C)CCCN(CC)CC)c1cccc(OC)c1 (stereo unspecified) | -56.2% (active)
9 | CC[C@H](CO)Nc1ccc2ncc(C#Cc3cncc(C(=O)Nc4ccc(CN5CCN(C)CC5)c(C(F)(F)F)c4)c3)n2n1 | -67.8% (active)
10 | C(=N\Nc1ccccn1)/c1ccccn1 | -38.7% (active)
11 | Cc1nn(-c2ccc(F)cc2)c2ncnc(Nc3ccc(NC(=O)Nc4ccc(Cl)c(C(F)(F)F)c4)cc3)c12 | -2.58% (active)
12 | CC(=O)O[C@H]1CC[C@@]2(C)C(=CC[C@@H]3[C@@H]2CC[C@]2(C)C(c4cccnc4)=CC[C@@H]32)C1 | 26.5%
13 | COc1cc(CCn2nnc3c(NCCCCO)ncnc32)cc(OC)c1 | 93.5%
14 | c1ccc(-c2n(Cc3ccc4ccccc4c3)c3c4ccccc4c4ccccc4c3[n+]2Cc2ccc3ccccc3c2)cc1 | -75.5% (active)
15 | COc1cc(NC(=O)Nc2cnc(Nc3ccc(N4CCOCC4)cc3)nc2Oc2cccc(OC)c2)cc(OC)c1 | 29.9%
16 | CCn1cc(CNc2ccc(C(=O)Nc3ccc4ccccc4c3)cc2)c(C)n1 | 24.5%
17 | O=C(CSc1nc2c(n1Nc1ccccc1)-c1ccccc1SC2)Nc1nc(-c2ccc(Cl)cc2)cs1 | 59.1%
18 | Cc1ccc(S(=O)(=O)NCN2C(=O)c3ccccc3C2=O)cc1 | 93.6%
19 | Cc1cnc(-c2ccc(-c3ccc(NC(=O)Nc4c(F)cc(F)cc4F)cc3F)c3c2C(=O)NC3)[nH]1 | 39.6%
20 | Cn1c2ccccc2c2c3c(c4c5ccccc5[nH]c4c21)C(=O)N(N)C3=O | -37.5% (active)
21 | CC1=NN(c2cccc(Cl)c2)C(=O)/C1=C\c1cn(CC(O)CN2CCCCC2)c2ccccc12 (stereo unspecified) | 23.7%
22 | Fc1ccccc1-c1cnn2cc(-c3ccccc3)cnc12 | 124%
23 | C=C1C(=O)O[C@H]2[C@H]1CC/C(COC(=O)NCc1ccc(Cn3c(=O)sn(-c4ccc(Cl)cc4)c3=O)cc1)=C\CC[C@@]1(C)O[C@@H]21 | 22.6%
24 | COc1cc(N2C(=O)[C@H](Cl)C2c2ccc(SC)cc2)cc(OC)c1OC (stereo partly specified) | -9.26% (active)
25 | Cc1cc(/C=C\c2ccc3ccccc3[n+]2C)c(O)c2ncccc12 | -27% (active)
26 | O=c1[nH]nc(-c2ccccc2)c2sc3ncc(-c4ccc(Br)cc4)n3c12 | 13.7%
